Among the targets are ASCC1 (Homo sapiens, UniProt Q8N9N2); RBMY1C (Homo sapiens, UniProt P0DJD4); THOC4 (Homo sapiens, UniProt Q86V81); RALYL (Homo sapiens, UniProt Q86SE5); KRR1 (Homo sapiens, UniProt Q13601).
What all share (assay): protein domain microarray probed with biotinylated miRNA; Domain array: 20 mM Tris-HCl pH 7.4, 200 mM KCl, 0.2 mM EDTA, 0.05% NP40, 2 ug/ul heparin, overnight 4 C. ORF array: PBS pH 7.0 with RNase inhibitor, 100 ng RNA; high values mean tight binding
Details in all cases: ssRNA

A further assay deals with T1, RBM12(3) (Homo sapiens, UniProt Q9NTZ6).
T1 sequence: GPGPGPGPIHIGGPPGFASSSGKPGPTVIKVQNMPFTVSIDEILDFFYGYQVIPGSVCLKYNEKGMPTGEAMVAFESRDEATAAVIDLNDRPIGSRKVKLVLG

Another assay has as its target T2, RBM41 (Homo sapiens, UniProt Q96IZ5).
T2 sequence: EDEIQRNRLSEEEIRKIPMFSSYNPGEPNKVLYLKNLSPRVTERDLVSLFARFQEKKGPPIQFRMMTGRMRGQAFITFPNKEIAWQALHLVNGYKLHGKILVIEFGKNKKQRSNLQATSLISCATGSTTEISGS

In another assay the target is T3, RBM15 (Homo sapiens, UniProt Q96T37).
T3 sequence: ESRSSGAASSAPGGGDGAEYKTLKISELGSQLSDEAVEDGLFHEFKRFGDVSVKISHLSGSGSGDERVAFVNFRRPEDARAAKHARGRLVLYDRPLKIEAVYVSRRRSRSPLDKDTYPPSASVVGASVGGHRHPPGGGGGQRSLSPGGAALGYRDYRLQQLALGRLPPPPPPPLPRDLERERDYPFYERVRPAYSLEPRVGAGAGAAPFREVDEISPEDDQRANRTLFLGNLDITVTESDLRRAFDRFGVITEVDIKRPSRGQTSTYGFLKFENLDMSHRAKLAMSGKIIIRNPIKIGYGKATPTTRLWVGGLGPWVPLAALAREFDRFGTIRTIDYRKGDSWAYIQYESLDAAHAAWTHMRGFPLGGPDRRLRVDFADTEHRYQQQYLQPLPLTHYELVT

The next assay has as its target T4, TDRKH(1-2) (Homo sapiens, UniProt Q9Y2W6).
T4 sequence: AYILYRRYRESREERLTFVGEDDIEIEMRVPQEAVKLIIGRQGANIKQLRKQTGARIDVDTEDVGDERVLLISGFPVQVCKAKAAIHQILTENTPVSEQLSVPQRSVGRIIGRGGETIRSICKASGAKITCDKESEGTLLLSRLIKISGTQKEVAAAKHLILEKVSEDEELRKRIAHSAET

In a further assay the target is T5, RBMS1 (Homo sapiens, UniProt P29558).
T5 sequence: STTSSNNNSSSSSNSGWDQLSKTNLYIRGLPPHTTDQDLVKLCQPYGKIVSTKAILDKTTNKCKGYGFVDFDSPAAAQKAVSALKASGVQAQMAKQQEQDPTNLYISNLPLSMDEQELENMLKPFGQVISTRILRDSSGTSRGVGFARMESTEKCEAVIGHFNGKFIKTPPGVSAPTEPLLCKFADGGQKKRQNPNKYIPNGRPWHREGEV

The target in a further assay is T6, RBM15B (Homo sapiens, UniProt Q8NDT2).
T6 sequence: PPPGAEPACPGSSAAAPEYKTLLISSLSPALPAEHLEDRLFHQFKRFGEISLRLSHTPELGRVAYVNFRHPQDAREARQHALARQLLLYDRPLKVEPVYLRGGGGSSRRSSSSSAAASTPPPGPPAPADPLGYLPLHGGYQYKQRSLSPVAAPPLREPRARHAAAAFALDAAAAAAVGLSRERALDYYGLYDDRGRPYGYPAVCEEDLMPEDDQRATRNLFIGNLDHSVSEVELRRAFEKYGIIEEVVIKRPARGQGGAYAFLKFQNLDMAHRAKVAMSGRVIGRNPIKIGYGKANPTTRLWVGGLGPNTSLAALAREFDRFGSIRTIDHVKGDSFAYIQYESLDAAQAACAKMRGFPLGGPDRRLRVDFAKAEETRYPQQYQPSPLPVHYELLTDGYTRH

A further assay addresses T7, SF1 (Homo sapiens, UniProt Q15637).
T7 sequence: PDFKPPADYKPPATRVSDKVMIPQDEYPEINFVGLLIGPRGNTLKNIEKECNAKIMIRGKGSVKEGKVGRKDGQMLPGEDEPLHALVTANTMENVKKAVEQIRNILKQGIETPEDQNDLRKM

A further assay concerns the target T8, YTHDF1 (Homo sapiens, UniProt Q9BYJ9).
T8 sequence: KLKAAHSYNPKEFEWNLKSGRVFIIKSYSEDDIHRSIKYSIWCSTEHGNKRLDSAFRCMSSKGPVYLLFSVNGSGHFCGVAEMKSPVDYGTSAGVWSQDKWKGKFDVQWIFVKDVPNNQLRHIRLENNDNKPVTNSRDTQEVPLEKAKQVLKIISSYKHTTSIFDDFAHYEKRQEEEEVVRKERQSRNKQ

For a further assay, the target named is T9, RBM27 (Homo sapiens, UniProt Q9P2N5).
T9 sequence: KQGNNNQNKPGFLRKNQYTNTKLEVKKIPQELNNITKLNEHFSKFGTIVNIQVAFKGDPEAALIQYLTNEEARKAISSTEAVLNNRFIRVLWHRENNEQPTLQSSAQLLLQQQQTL

A further assay addresses T10, STAU2(3) (Homo sapiens, UniProt Q9NUL3).
T10 chain: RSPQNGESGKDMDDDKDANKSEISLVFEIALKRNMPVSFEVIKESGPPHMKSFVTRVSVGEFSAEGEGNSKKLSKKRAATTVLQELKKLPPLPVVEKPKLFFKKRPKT

Another assay addresses T11, RKHD3(1-2) (Homo sapiens, UniProt Q6ZN04).
T11 sequence: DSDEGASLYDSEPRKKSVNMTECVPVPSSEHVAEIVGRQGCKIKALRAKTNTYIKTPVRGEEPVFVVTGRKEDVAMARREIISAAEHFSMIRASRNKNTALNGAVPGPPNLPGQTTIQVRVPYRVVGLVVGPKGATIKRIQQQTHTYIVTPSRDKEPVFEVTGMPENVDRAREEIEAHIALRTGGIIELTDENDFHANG

The next assay concerns the target T12, RBM19(2-4) (Homo sapiens, UniProt Q9Y4C8).
T12 sequence: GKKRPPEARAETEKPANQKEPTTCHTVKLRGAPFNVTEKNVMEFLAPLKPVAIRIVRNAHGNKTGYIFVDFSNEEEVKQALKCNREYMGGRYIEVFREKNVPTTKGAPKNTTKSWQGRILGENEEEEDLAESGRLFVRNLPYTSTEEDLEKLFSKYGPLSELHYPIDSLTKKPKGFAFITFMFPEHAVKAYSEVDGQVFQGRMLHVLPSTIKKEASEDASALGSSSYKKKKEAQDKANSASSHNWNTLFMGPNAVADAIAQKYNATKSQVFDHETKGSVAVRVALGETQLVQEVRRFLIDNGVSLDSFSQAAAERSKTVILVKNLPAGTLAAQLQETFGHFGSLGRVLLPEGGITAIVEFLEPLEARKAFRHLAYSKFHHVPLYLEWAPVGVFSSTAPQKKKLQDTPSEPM

In the next assay the target is T13, RBM26(2) (Homo sapiens, UniProt Q5T8P6).
T13 sequence: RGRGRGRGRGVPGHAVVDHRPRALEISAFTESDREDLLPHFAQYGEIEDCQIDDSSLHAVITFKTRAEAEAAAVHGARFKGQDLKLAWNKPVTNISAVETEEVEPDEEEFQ

The target in a further assay is T14, RBM14 (Homo sapiens, UniProt Q96PK6).
T14 sequence: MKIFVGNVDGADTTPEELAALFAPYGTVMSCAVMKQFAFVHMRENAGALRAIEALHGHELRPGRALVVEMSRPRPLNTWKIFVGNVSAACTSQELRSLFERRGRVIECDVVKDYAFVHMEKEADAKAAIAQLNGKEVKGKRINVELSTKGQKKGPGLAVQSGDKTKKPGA

The target in another assay is T15, PIG38 (Homo sapiens, UniProt Q8TC92).
T15 sequence: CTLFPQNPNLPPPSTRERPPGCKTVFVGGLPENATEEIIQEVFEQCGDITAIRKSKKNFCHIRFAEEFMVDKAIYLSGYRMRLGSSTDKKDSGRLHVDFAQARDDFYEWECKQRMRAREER

Sequence of RBMY1C (P0DJD4 1-110): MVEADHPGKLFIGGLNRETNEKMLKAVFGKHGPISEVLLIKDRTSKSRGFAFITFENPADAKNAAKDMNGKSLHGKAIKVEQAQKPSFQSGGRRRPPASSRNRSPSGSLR
Sequence of RALYL (Q86SE5 1-115): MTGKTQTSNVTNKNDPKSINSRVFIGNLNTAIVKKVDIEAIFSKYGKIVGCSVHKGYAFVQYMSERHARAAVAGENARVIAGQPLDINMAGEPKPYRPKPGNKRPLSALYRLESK
Sequence of KRR1 (Q13601 36-250): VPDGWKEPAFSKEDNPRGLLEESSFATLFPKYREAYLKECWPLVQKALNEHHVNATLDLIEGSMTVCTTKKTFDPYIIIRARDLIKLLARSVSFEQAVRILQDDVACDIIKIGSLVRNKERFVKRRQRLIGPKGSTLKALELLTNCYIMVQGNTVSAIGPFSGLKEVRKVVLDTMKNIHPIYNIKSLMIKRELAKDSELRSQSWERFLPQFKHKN
Sequence of ASCC1 (Q8N9N2 79-168): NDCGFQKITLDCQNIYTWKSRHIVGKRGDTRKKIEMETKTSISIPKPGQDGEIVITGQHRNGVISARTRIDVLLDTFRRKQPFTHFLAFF

In the case of UGAGGUAGUAGGUUGUGUGGUU, the binding signal worked out at 44.9 ± 5.61 fluorescence intensity in the assay with RBM12(3); 435 ± 24.3 fluorescence intensity in the assay with RBM41; 501 ± 99.1 fluorescence intensity in the assay with RBM15; 45.53 ± 0.0141 fluorescence intensity with ASCC1; 93.1 ± 19.1 fluorescence intensity with TDRKH(1-2); 341 ± 18.8 fluorescence intensity with RBMS1. Also, the binding signal in the assay with RBM15B was found to be 268 ± 141 fluorescence intensity; in the assay with RBMY1C, 1360 ± 26.2 fluorescence intensity; in the assay with SF1, 24.25 ± 0.205 fluorescence intensity; with THOC4 it was 133 ± 30 fluorescence intensity; with YTHDF1 it was 113 ± 10.3 fluorescence intensity; with RBM27 it was 985 ± 77.1 fluorescence intensity. Besides, the binding signal in the assay with STAU2(3) was found to be 121 ± 14.8 fluorescence intensity; in the assay with RKHD3(1-2), 1502 ± 3.98 fluorescence intensity; with RBM19(2-4), 1520 ± 225 fluorescence intensity; with RBM26(2), 248 ± 3.91 fluorescence intensity; in the assay with RBM14, 66.3 ± 8.01 fluorescence intensity; with RALYL, 1030 ± 103 fluorescence intensity. The binding signal came out at 72.8 ± 3.97 fluorescence intensity with PIG38 and 153 ± 3.37 fluorescence intensity with KRR1.

On to UGAGGUAGUAGGUUGUAUAGUU, for which the binding signal came to 45.9 ± 18.9 fluorescence intensity with RBM41; 82.1 ± 15.2 fluorescence intensity with RBM15; 78.2 ± 3.38 fluorescence intensity with RBMS1; 42.7 ± 8.55 fluorescence intensity with RBM15B; 643 ± 42.4 fluorescence intensity with RBMY1C; 22.8 ± 4.72 fluorescence intensity in the assay with YTHDF1. Also, the binding signal was found to be 102 ± 16.8 fluorescence intensity in the assay with RBM27; 1250 ± 20.7 fluorescence intensity with RKHD3(1-2); 902 ± 121 fluorescence intensity with RBM19(2-4); 23.4 ± 0.552 fluorescence intensity with RBM26(2); 319 ± 85.1 fluorescence intensity with RALYL; 21.4 ± 1.44 fluorescence intensity with PIG38. The sequence further displayed a binding signal with KRR1 of 20.5 ± 1.99 fluorescence intensity.

UAGCUUAUCAGACUGAUGUUGA: the binding signal was 134 ± 18.6 fluorescence intensity with RBM15; 29.7 ± 0.537 fluorescence intensity in the assay with RBMS1; 30.7 ± 4.65 fluorescence intensity with RBM15B; 371 ± 23 fluorescence intensity with RBMY1C; 145 ± 5.61 fluorescence intensity with RBM27; 1110 ± 41.5 fluorescence intensity with RKHD3(1-2). In addition, the binding signal turned out to be 901 ± 119 fluorescence intensity in the assay with RBM19(2-4) and 190 ± 59.9 fluorescence intensity in the assay with RALYL.

Source of the values: article PMC11574364.
